Bioassay records as filed in PubChem.
eIF4E-4G inh: eIF4E/eIF4G interaction inhibition in translation initiation; P63073+Q04637; TR-FRET eIF4E-eIF4GI(517-606) binding, 2 h; inhibition, % at 21.7 µM; hit rate 0.37% among 220,000; AID 782;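 active = inhibition above about 30%, limit read from the data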;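 also: 0% = full FRET control wells and 100% = background wells lacking eIF4GI fragment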
Mcl-1 Bim block: human Bim-Mcl-1 interaction inhibition | AID 1009 | Q07820 | hit rate 0.1% among 190,000 | Bead-based flow cytometry, Bim peptide-Mcl-1 binding | inhibition, % at 10 µM; in the data active = inhibition above about 40%;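 also: 0% = no compound tracer wells and 100% = peptide blocker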
Target sequence (Q07820 whole entry, looked up): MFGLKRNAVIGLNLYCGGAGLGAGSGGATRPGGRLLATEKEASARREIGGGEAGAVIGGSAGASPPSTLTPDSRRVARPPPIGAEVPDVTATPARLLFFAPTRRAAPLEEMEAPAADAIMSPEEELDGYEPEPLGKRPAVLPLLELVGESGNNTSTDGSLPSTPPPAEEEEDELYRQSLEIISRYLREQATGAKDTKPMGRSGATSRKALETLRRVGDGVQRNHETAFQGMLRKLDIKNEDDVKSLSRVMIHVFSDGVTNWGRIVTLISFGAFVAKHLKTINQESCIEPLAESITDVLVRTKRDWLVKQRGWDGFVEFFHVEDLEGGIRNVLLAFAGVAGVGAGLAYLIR
Mcl1 Bid PPI: Mcl-1/Bid interaction inhibition. Q07820. TR-FRET Mcl-1/Bid-Dy647 peptide binding, 1536-well. inhibition, % at 21.7 µM. hit rate 0.97% among 220,000. AID 1021;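 active = compounds that cut the binding signal by more than half at the single screening dose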;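 also: His-tagged Mcl-1 with europium anti-His antibody binding Bid BH3 peptide; 0% = Mcl-1 plus peptide wells and 100% = peptide-only wells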
MCL1 BIM primary: disrupts human MCL1 binding to BIM-BH3 peptide | inhibition, % at 10.9 µM | hit rate 0.68% among 320,000 | Q07820 | GST-MCL1 / FITC-Bim-BH3 fluorescence polarization;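 active = inhibition above the mean inhibition of all tested compounds plus 3 SD, set per campaign, cut at about 40% in these data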;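 also: 0% = DMSO wells and 100% = unlabeled Bim-BH3 peptide control; higher means more loss of mP so more displacement of Bim peptide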
14-3-3 Bad inh: disrupts binding of bovine 14-3-3 zeta to phospho-Bad peptide; TR-FRET 14-3-3zeta/Dy647-pBad peptide displacement, 1 h; inhibition, % at 21.7 µM; P63103; hit rate 0.71% among 220,000;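 active = inhibition above about 70%, limit read from the data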;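 also: 0% = full 14-3-3 plus peptide FRET controls and 100% = background without 14-3-3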
Target sequence (P63103 whole entry, looked up): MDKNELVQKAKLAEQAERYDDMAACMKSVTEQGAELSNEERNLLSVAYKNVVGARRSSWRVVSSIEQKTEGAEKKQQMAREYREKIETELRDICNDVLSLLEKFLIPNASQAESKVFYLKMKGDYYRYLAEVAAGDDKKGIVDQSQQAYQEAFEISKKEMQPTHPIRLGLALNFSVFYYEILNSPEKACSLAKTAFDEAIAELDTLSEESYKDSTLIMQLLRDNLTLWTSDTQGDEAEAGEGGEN
Mcl1-Noxa inh: disrupts binding of human Mcl-1 to Noxa peptide; Q07820; TR-FRET Mcl-1/Noxa peptide binding, 2 h; inhibition, % at 21.7 µM; hit rate 1.5% among 220,000;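 active = compounds that cut the protein-peptide binding signal by more than 50% relative to plate controls in a single-dose test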;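 also: His-tagged Mcl-1 with rhodamine Noxa BH3 peptide and terbium anti-His antibody; 0% = Mcl-1 plus Noxa peptide wells and 100% = peptide-only wells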
The depositor's hits bear a star; [ ] = dose if it differs, or a comment. The list is not random: actives were taken first. Their share in the collection is about 2.6%.

Cc1ccc2nc(C)cc(OCC(=O)O)c2c1 was read as eIF4E-4G inh -9, Mcl-1 Bim block -3, Mcl1 Bid PPI 27, MCL1 BIM primary 10, 14-3-3 Bad inh 58 and Mcl1-Noxa inh 0.
`CCN(CC)S(=O)(=O)c1cc(NC(=O)Cn2ncc(Cl)c(Cl)c2=O)ccc1C` gave eIF4E-4G inh 13, Mcl1 Bid PPI -5, MCL1 BIM primary 10, 14-3-3 Bad inh 28 and Mcl1-Noxa inh 78*.
For Cc1ccc(N(C(=O)c2ccc3c(c2)OCO3)C2C=CS(=O)(=O)C2)cc1C (configuration not stated) the results were MCL1 BIM primary 0.
For Cc1ccc2c(c1)NC(=O)C(CC(=O)NC1CCCCC1C)O2 (configuration not stated) the results were eIF4E-4G inh 5, Mcl-1 Bim block 0, Mcl1 Bid PPI -11, MCL1 BIM primary -4, 14-3-3 Bad inh -10 and Mcl1-Noxa inh 25.
CN(C)S(=O)(=O)c1ccc(Cl)c(NC(=O)CSc2nnnn2-c2ccc(O)cc2)c1 was read as eIF4E-4G inh 0, Mcl-1 Bim block -2, Mcl1 Bid PPI 56*, 14-3-3 Bad inh -5 and Mcl1-Noxa inh 22.
`Cc1cc(C(C)C)n2c(nc3ccccc32)c1C#N` gave eIF4E-4G inh 0, Mcl-1 Bim block 0, Mcl1 Bid PPI -32, MCL1 BIM primary -5, 14-3-3 Bad inh -8 and Mcl1-Noxa inh 12.
`Cc1noc(C)c1S(=O)(=O)Nc1ccc(C#N)cc1` gave MCL1 BIM primary -3.
For O=C(CSc1nnc2c(n1)[nH]c1ccccc12)Nc1ccc2c(c1)OCO2 the results were eIF4E-4G inh -10, Mcl-1 Bim block -5, Mcl1 Bid PPI 45, MCL1 BIM primary 13, 14-3-3 Bad inh 22 and Mcl1-Noxa inh 83*.
For CC(C)(C)NC(=O)CN(Cc1ccc2c(c1)OCO2)C(=O)CNS(=O)(=O)c1ccccc1 the results were MCL1 BIM primary 2.
Screening COC(=O)c1ccc(NC(=O)c2ccc3nsnc3c2)cc1 returned MCL1 BIM primary 1.
For CC1=C(C#N)C(=O)NC(=O)/C1=C/c1ccc(-c2ccc(S(N)(=O)=O)cc2)o1 the results were eIF4E-4G inh 15, Mcl-1 Bim block 2, Mcl1 Bid PPI -38, MCL1 BIM primary 19, 14-3-3 Bad inh 18 and Mcl1-Noxa inh 87*.
Screening Cc1ccc(N2NC(=O)/C(=C\c3cc4c(cc3[N+](=O)[O-])OCO4)C2=O)cc1C returned eIF4E-4G inh 8, Mcl-1 Bim block 1, Mcl1 Bid PPI 5, MCL1 BIM primary 16, 14-3-3 Bad inh -19 and Mcl1-Noxa inh 100*.
C/C=C\C=C/C(=O)Nc1cccc(C2=NOC3(C2)C[C@@H](C(N)=O)N(C(=O)/C=C/CC)C3)c1 (some centres not stated) was read as eIF4E-4G inh 75*, Mcl1 Bid PPI -12, MCL1 BIM primary -7, 14-3-3 Bad inh -4 and Mcl1-Noxa inh 34.
c1coc(-c2nc3c4c5c(sc4ncn3n2)CCCC5)c1 was read as eIF4E-4G inh 4, Mcl-1 Bim block -1, Mcl1 Bid PPI 97*, MCL1 BIM primary 7, 14-3-3 Bad inh 5 and Mcl1-Noxa inh 11.
Screening COc1ccc(N/C=C2\CCOC2=O)cc1 returned eIF4E-4G inh -2, Mcl-1 Bim block 0, Mcl1 Bid PPI -101, MCL1 BIM primary 3, 14-3-3 Bad inh -4 and Mcl1-Noxa inh 29.
Screening Cc1cc(C)c(S(=O)(=O)/N=C2/C=C(Sc3ncn[nH]3)C(=O)c3ccccc32)cc1C returned eIF4E-4G inh 26, Mcl-1 Bim block 1, Mcl1 Bid PPI 72*, MCL1 BIM primary 29, 14-3-3 Bad inh 76*[fluorescence artefact?] and Mcl1-Noxa inh 100*.
NC1=NC2(CCCCC2)n2c(nc3ccccc32)N1 was read as eIF4E-4G inh 1, Mcl-1 Bim block -5, Mcl1 Bid PPI -9, MCL1 BIM primary 8, 14-3-3 Bad inh 7 and Mcl1-Noxa inh -8.
`O=c1[nH]c(=S)[nH]c2c1C(c1ccc(Br)cc1)c1c([nH]c(=S)[nH]c1=O)O2` gave MCL1 BIM primary 72*.
Nn1c(SCC(=O)NC(=O)NCc2ccco2)nnc1-c1ccc(OC(F)F)cc1 was read as eIF4E-4G inh -1, Mcl-1 Bim block -4, Mcl1 Bid PPI 18, MCL1 BIM primary 4, 14-3-3 Bad inh 6 and Mcl1-Noxa inh 96*.
`CN(CC(=O)Nc1ccc(Cl)c(Cl)c1)C(=O)c1cccc2cccnc12` gave MCL1 BIM primary -44.
Cc1nc(C)c(-c2csc(NCc3ccco3)n2)s1 was read as eIF4E-4G inh 5, Mcl-1 Bim block -1, Mcl1 Bid PPI 0, MCL1 BIM primary -4, 14-3-3 Bad inh 1 and Mcl1-Noxa inh 23.
`Cc1nn(C(C)C(=O)NCCCc2ccccc2)c(=O)c2nn(-c3ccccc3)c(C)c12` (configuration not stated) gave MCL1 BIM primary 1.
O=C(O)c1ccc(-n2cc(-c3cc4ccccc4oc3=O)[nH]c2=S)cc1 was read as eIF4E-4G inh -6, Mcl-1 Bim block 0, Mcl1 Bid PPI -29, 14-3-3 Bad inh 5 and Mcl1-Noxa inh 50*.
`O=P(O)(COc1ccccc1)COc1ccccc1` gave eIF4E-4G inh 2, Mcl-1 Bim block 0, Mcl1 Bid PPI 18, MCL1 BIM primary 1, 14-3-3 Bad inh 72* and Mcl1-Noxa inh 16.
For Cc1cc2ccccc2n2c(SCC(=O)NCc3cccs3)nnc12 the results were eIF4E-4G inh -5, Mcl-1 Bim block 5, Mcl1 Bid PPI 7, MCL1 BIM primary 8, 14-3-3 Bad inh -2 and Mcl1-Noxa inh 67*.
Screening CC(/C=C1\SC(=S)N(NS(=O)(=O)c2ccc(C)cc2)C1=O)=C\c1ccccc1 returned eIF4E-4G inh -1, Mcl1 Bid PPI 66*, MCL1 BIM primary 2, 14-3-3 Bad inh 28 and Mcl1-Noxa inh 94*.
O=C(Nc1nc2ccccc2s1)c1cc(-c2ccco2)nc2ccccc12 was read as eIF4E-4G inh -8, Mcl-1 Bim block -3, Mcl1 Bid PPI 63*, MCL1 BIM primary 16, 14-3-3 Bad inh 15 and Mcl1-Noxa inh 59*.
`CCCNC(=O)C1CCN(c2cc(-c3ccccc3)nc3ncnn23)CC1` gave eIF4E-4G inh 0, Mcl-1 Bim block 0, Mcl1 Bid PPI -4, MCL1 BIM primary 4, 14-3-3 Bad inh -1 and Mcl1-Noxa inh 69*.
For O=S(=O)(Nc1cccc(Oc2cnccn2)c1)c1ccc(F)cc1 the results were eIF4E-4G inh -2, Mcl-1 Bim block 2, Mcl1 Bid PPI -18, MCL1 BIM primary 5, 14-3-3 Bad inh -13 and Mcl1-Noxa inh 15.
For O=c1cc(-c2ccc([N+](=O)[O-])cc2)nc2cc(-c3ccc(Cl)cc3)[nH]n12 the results were eIF4E-4G inh 1, Mcl-1 Bim block -4, Mcl1 Bid PPI 87*, MCL1 BIM primary -2, 14-3-3 Bad inh 89*[fluorescence artefact?] and Mcl1-Noxa inh 97*.
For CC(C)N(Cc1cn[nH]c1-c1ccc(-c2ccccc2)cc1)Cc1nccn1C the results were eIF4E-4G inh 0, Mcl-1 Bim block -3, Mcl1 Bid PPI -14, MCL1 BIM primary 7, 14-3-3 Bad inh -16 and Mcl1-Noxa inh 12.
